# Laboratory results as given in a collection of fitness landscapes (doi:10.1016/j.celrep.2020.107928).
# Over roughly 81,000 sequences, “one-hybrid fitness for binding parS DNA” has its median near -0.17; the highest 2% begin near 0.51. The sample as a whole holds a higher share of the highest values than the screen did.
# B1: Caulobacter ParB omega fusion; a variant is named by its letters at X, in order, B8GW30 (parent)
# chain: MESVVVGEPGMSEGRRGLGRGLSALLGEVDAAPAQAPGEQLGGSREAPIEILQRNPDQPRRTFREEDLEDLSNSIREKGVLQPILVRPSPDTAGEYQIVAGERAWRAAQRAGLKTVPIMVRELDDLAVLEIGIIENVQRADLNVLEEALSYKVLMEKFERTQENIAQTIGKSXSHVANXMRLLXLPDEVQSYLVSGELTAXHARAIAAAADPVALAKQIIEGGLSVRETEALARKAPNLSAGKSKGGRPPRVKDTDTQALESDLSSVLGLDVSIDHRGSTGTLTITYATLEQLDDLCNRLTRGI
# Variants of: B1
# Assay: one-hybrid fitness for binding parS DNA (scaled: cognate 1, non-cognate 0); higher = stronger binding
# Conditions: with parS DNA site
# Method in brief: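 The reporter was HIS3, with the binding site 19 bp from the promoter, in E. coli USO used for bacterial one-hybrid selection of Caulobacter ParB libraries with four specificity codons randomised. Growth was on M9 lacking histidine, with 0.1 mM IPTG and 5 mM 3-AT, for 48 hours at 37°C. Illumina sequencing covered plasmids before and after selection; three replicate libraries were pooled and variants with under 10 reads dropped. A fitness score is the log change in variant-to-wild-type read ratio, rescaled to the cognate and non-cognate references.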
row,Variant,one-hybrid fitness for binding parS DNA
1,TPNI,≤ 0.2
2,SATH,≤ 0.2
3,HPWF,≤ 0.2
4,TRNA,≤ 0.2
5,QQAP,≤ 0.2
6,AFMD,≤ 0.2
7,PRPT,≤ 0.2
8,LTYS,≤ 0.2
9,WIST,≤ 0.2
10,RGQD,≤ 0.2
11,RGQN,0.249
12,RGQS,0.803
13,RGYT,0.475
14,RGPT,≤ 0.2
15,RGNT,0.609
16,RGRT,0.676
17,RGST,0.601
18,RGSY,0.226
19,RGNF,≤ 0.2
20,RGDT,0.371
21,LTFV,≤ 0.2
22,QTHV,≤ 0.2
23,HQLT,≤ 0.2
24,QKHC,≤ 0.2

row,Variant,one-hybrid fitness for binding parS DNA
1,SLYD,≤ 0.2
2,GLTA,≤ 0.2
3,CINY,≤ 0.2
4,YKSG,≤ 0.2
5,PKIS,≤ 0.2
6,EFPF,≤ 0.2
7,DVWS,≤ 0.2
8,NFYC,≤ 0.2
9,DMTG,≤ 0.2
10,RGPS,0.336
11,RGRP,≤ 0.2
12,RGYD,≤ 0.2
13,RGAT,0.524
14,RGRS,0.932
15,RGFT,0.455
16,RGHD,≤ 0.2
17,RGRD,≤ 0.2
18,RGYS,0.586
19,RGAP,≤ 0.2
20,RGHS,0.73
21,RGHH,≤ 0.2
22,NMTN,≤ 0.2
23,HQTD,≤ 0.2
24,CKKK,≤ 0.2

row,Variant,one-hybrid fitness for binding parS DNA
1,SMHA,≤ 0.2
2,LLCV,≤ 0.2
3,RNEW,≤ 0.2
4,RGLN,≤ 0.2
5,RGLD,≤ 0.2
6,RGLS,0.65
7,GMLK,≤ 0.2
8,TTDG,≤ 0.2
9,RVPH,≤ 0.2
10,RVPC,0.637
11,RVPN,≤ 0.2
12,RVIN,0.334
13,RVIC,0.846
14,RVIH,≤ 0.2
15,HYPN,≤ 0.2
16,ITNM,≤ 0.2
17,RDKT,≤ 0.2
18,RPKT,≤ 0.2
19,REKT,0.369
20,RSKK,≤ 0.2
21,RSKT,0.796
22,RCKT,0.748
23,PRHS,≤ 0.2
24,MIYR,≤ 0.2

row,Variant,one-hybrid fitness for binding parS DNA
1,VPKS,≤ 0.2
2,TLQM,≤ 0.2
3,RTMA,0.582
4,DRMA,≤ 0.2
5,SYMA,≤ 0.2
6,NTMA,≤ 0.2
7,AYMA,≤ 0.2
8,RFMA,0.504
9,RWMA,0.287
10,DTMA,≤ 0.2
11,RRMA,0.809
12,RYMA,0.553
13,RSMA,0.576
14,NRMA,≤ 0.2
15,NGLP,≤ 0.2
16,DLGV,≤ 0.2
17,QGYV,≤ 0.2
18,HVLF,≤ 0.2
19,IQVR,≤ 0.2
20,RYHV,≤ 0.2
21,WPYE,≤ 0.2
22,RRPL,≤ 0.2
23,ALDW,≤ 0.2
24,VVHY,≤ 0.2

row,Variant,one-hybrid fitness for binding parS DNA
1,RIMA,0.6
2,RAMA,0.565
3,RKMA,0.54
4,RDMA,≤ 0.2
5,RMMA,0.643
6,RGMA,0.283
7,DVGK,0.252
8,PLIV,≤ 0.2
9,KHAR,≤ 0.2
10,MMTD,≤ 0.2
11,HGPW,≤ 0.2
12,CYVF,≤ 0.2
13,NKSN,≤ 0.2
14,THAA,≤ 0.2
15,HRMC,0.225
16,YECR,≤ 0.2
17,PLHI,≤ 0.2
18,EKSD,≤ 0.2
19,KREK,≤ 0.2
20,QAYP,≤ 0.2
21,PIYC,≤ 0.2
22,RNMA,0.47
23,RPMA,≤ 0.2
24,RLMA,0.613

row,Variant,one-hybrid fitness for binding parS DNA
1,RCMA,0.609
2,RHMA,0.503
3,VSPG,≤ 0.2
4,TMCY,≤ 0.2
5,DQLR,≤ 0.2
6,RRPP,≤ 0.2
7,RRIF,≤ 0.2
8,RRIT,0.693
9,RRPH,≤ 0.2
10,RRID,≤ 0.2
11,RRPT,0.761
12,DSHR,≤ 0.2
13,CMQS,≤ 0.2
14,SCFI,≤ 0.2
15,RRRC,0.634
16,RRSC,0.596
17,RRLC,0.669
18,RRNC,0.615
19,RRLP,≤ 0.2
20,RRSM,0.364
21,RRSF,≤ 0.2
22,RRLH,≤ 0.2
23,RRNF,≤ 0.2
24,RRNQ,≤ 0.2

row,Variant,one-hybrid fitness for binding parS DNA
1,RRRQ,≤ 0.2
2,RRRF,≤ 0.2
3,LYTA,≤ 0.2
4,EYRT,≤ 0.2
5,PNAE,≤ 0.2
6,HFHS,≤ 0.2
7,VVVF,≤ 0.2
8,PGKV,≤ 0.2
9,GQNG,≤ 0.2
10,PYHE,≤ 0.2
11,FDPI,≤ 0.2
12,RFFL,≤ 0.2
13,AVTF,≤ 0.2
14,CQAV,≤ 0.2
15,NQES,≤ 0.2
16,RRDR,≤ 0.2
17,RRYC,0.63
18,RRDQ,≤ 0.2
19,DRYC,≤ 0.2
20,RRCH,≤ 0.2
21,NRYC,≤ 0.2
22,RRCC,0.619
23,RRCF,≤ 0.2
24,RRDC,0.701

row,Variant,one-hybrid fitness for binding parS DNA
1,LWSC,≤ 0.2
2,LRPV,≤ 0.2
3,PQAG,≤ 0.2
4,ETTN,≤ 0.2
5,QYKG,≤ 0.2
6,CTWT,≤ 0.2
7,MGFG,≤ 0.2
8,GQDP,≤ 0.2
9,EEAD,≤ 0.2
10,RRAQ,≤ 0.2
11,RRFK,≤ 0.2
12,RRFQ,≤ 0.2
13,RRAT,0.562
14,RRFT,0.623
15,RRAF,≤ 0.2
16,PVDT,≤ 0.2
17,CRAT,≤ 0.2
18,RDEQ,≤ 0.2
19,RRAM,0.271
20,RRAC,0.597
21,RRFR,≤ 0.2
22,RRAK,≤ 0.2
23,RRFF,≤ 0.2
24,RRFC,0.679

row,Variant,one-hybrid fitness for binding parS DNA
1,STSS,≤ 0.2
2,HRSN,≤ 0.2
3,NLCV,≤ 0.2
4,TTRK,≤ 0.2
5,RALS,1.03
6,RAYS,1.03
7,RALN,0.431
8,RAIN,0.301
9,RAIS,0.942
10,RAID,≤ 0.2
11,RAYP,≤ 0.2
12,RAPP,≤ 0.2
13,RALH,0.211
14,RAPN,≤ 0.2
15,RAPS,0.673
16,RAYN,0.445
17,MHTT,≤ 0.2
18,SHEG,≤ 0.2
19,FDNL,≤ 0.2
20,CPKA,≤ 0.2
21,QTHW,≤ 0.2
22,PVVK,≤ 0.2
23,LDQC,≤ 0.2
24,EKET,≤ 0.2

row,Variant,one-hybrid fitness for binding parS DNA
1,RKYY,0.377
2,VKMG,≤ 0.2
3,GMPS,≤ 0.2
4,RAWS,1.05
5,RARS,0.908
6,RAWP,≤ 0.2
7,RAIP,≤ 0.2
8,RARH,≤ 0.2
9,RAPT,0.434
10,RAWD,≤ 0.2
11,RARN,0.419
12,RAIT,0.682
13,GPSP,≤ 0.2
14,PSKI,≤ 0.2
15,CYMT,≤ 0.2
16,DQPL,≤ 0.2
17,FLGS,≤ 0.2
18,RIRH,0.29
19,RIYK,≤ 0.2
20,RIRG,0.955
21,RIRN,0.395
22,RIYG,1.03
23,RIYF,0.265
24,PSLL,≤ 0.2

row,Variant,one-hybrid fitness for binding parS DNA
1,FVQI,≤ 0.2
2,SSST,≤ 0.2
3,LRVT,≤ 0.2
4,AKQS,≤ 0.2
5,WRGT,≤ 0.2
6,LTAS,≤ 0.2
7,HNMS,≤ 0.2
8,RRQD,≤ 0.2
9,RRQH,≤ 0.2
10,RRQM,0.324
11,RRQS,0.649
12,RRQP,≤ 0.2
13,RRQN,0.614
14,DHPT,≤ 0.2
15,RGVM,≤ 0.2
16,LQKG,≤ 0.2
17,QYAK,≤ 0.2
18,TQYT,≤ 0.2
19,RLFM,0.369
20,RLAD,≤ 0.2
21,RLFG,0.991
22,RLAG,1.01
23,RLFK,≤ 0.2
24,RLAN,0.442

row,Variant,one-hybrid fitness for binding parS DNA
1,AIYN,≤ 0.2
2,WEYM,≤ 0.2
3,NPSH,≤ 0.2
4,VRSD,≤ 0.2
5,RAIV,≤ 0.2
6,RPEN,≤ 0.2
7,CYEL,≤ 0.2
8,HDFT,≤ 0.2
9,NCIT,≤ 0.2
10,RYQH,≤ 0.2
11,RYYP,≤ 0.2
12,RYYD,≤ 0.2
13,RYQS,0.912
14,RYIS,0.939
15,RYQD,≤ 0.2
16,RYID,≤ 0.2
17,RYCP,≤ 0.2
18,RYCS,0.958
19,RYCH,0.223
20,RYYS,0.978
21,RYIP,≤ 0.2
22,LVWD,≤ 0.2
23,NPHT,≤ 0.2
24,PSHS,≤ 0.2

row,Variant,one-hybrid fitness for binding parS DNA
1,DITP,≤ 0.2
2,NQLR,≤ 0.2
3,PVNW,≤ 0.2
4,YEPV,≤ 0.2
5,CIDV,≤ 0.2
6,MSHI,≤ 0.2
7,RYGD,≤ 0.2
8,RYSH,≤ 0.2
9,RYRD,≤ 0.2
10,RYGS,0.901
11,RYSS,0.911
12,RYRN,0.375
13,RYSN,0.384
14,RYGN,0.408
15,RYRS,0.824
16,RYHS,0.921
17,RYHD,≤ 0.2
18,RYHN,0.421
